Measured values published in PubChem BioAssay (NCI).
Values joined by “and” are separate entries in the source; they are usually repeats but may differ in a detail not shown here. Equal values may be shown once. The panel holds about 79,000 compounds, 15% with a hit somewhere; the sample as a whole holds those more often. Active and inactive are the calls of the source. No stated cut-off is given here; in the data, active means growth inhibition above about 70%; inactive means the rest.

Key:
[1] = NCI Yeast Anticancer Drug Screen. Data for the rad50 strain (AID 155);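 further: 0% = growth of vehicle-only cultures of the same strain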; settings: S. cerevisiae rad50 strain growth inhibition; at 50.0 µM; hits give high values
In short: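 Yeast carrying a defined DNA repair defect were exposed to test compounds, and growth was compared with vehicle-treated controls to give percent inhibition.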

[2] = NCI Yeast Anticancer Drug Screen. Data for the mec2-1 strain (AID 157); settings: S. cerevisiae mec2-1 strain, at 50.0 µM, hits give high values
In short: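 Strain: mec2-1 (DNA repair/cell cycle alteration). Compound exposure, then growth measured; inhibition expressed relative to vehicle.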

[3] = NCI Yeast Anticancer Drug Screen. Data for the sgs1 mgt1 strain (AID 161);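 further: 0% = growth of cultures given vehicle only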; settings: S. cerevisiae sgs1 mgt1 strain, at 50.0 µM, hits give high values
In short: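 Mutant yeast exposed to compound; growth scored against vehicle-only wells.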

[4] = NCI Yeast Anticancer Drug Screen. Data for the cln2 rad14 strain (AID 165);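 further: 0% = growth equal to vehicle treated cultures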; settings: S. cerevisiae cln2 rad14 strain, at 50.0 µM, hits give high values
In short: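 Compounds are applied to the cln2 rad14 yeast strain, and growth is then compared with that of vehicle-treated cultures to give inhibition.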

[5] = NCI Yeast Anticancer Drug Screen. Data for the bub3 strain (AID 167); settings: S. cerevisiae bub3 mutant strain, at 50.0 µM, hits give high values
In short: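 Compounds were applied to a genetically altered yeast strain carrying a cell-cycle control defect. Growth inhibition was scored against vehicle-treated controls.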

[6] = NCI Yeast Anticancer Drug Screen. Data for the mlh1 rad18 strain (AID 175); settings: S. cerevisiae mlh1 rad18 strain growth inhibition; at 50.0 µM; hits give high values
In short: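 Read-out is yeast growth inhibition, calculated against vehicle-only controls. The compound was applied to a strain engineered with DNA damage repair alterations.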

Measured: growth inhibition

O=C(O)c1ccc(Cl)c(Cl)c1
inactive: [1] 1.7% | [2] -5.4% | [3] 3.9% | [4] -14.2% | [5] 5.95% | [6] 0.45%

COc1ccc2c3c1O[C@]1(C)C34CCN(C)C(C2)C42C=C[C@@]1(OC)c1c(O)ccc(O)c12
inactive: [1] 6.55% | [2] -13.2% | [3] -12.8% | [4] 7.9% | [5] -10.6% | [6] -0.9%

N#Cc1ccccc1Cl
inactive: [1] 8.05% | [2] -8.4% | [3] 5.45% | [4] 20.7% | [5] 24.2% | [6] 40%

O=CC(O)C(O)C(O)C(O)COP(=O)(O)Cc1ccccc1 (stereo not given)
inactive: [1] -44.9% and 4.75% | [2] -12.2% and -25.2% | [3] -62% and -32.6% | [4] -25.3% and 28.1% | [5] -10.2% and -9.4% | [6] -48% and 7.55%

CC1=CC2C(C=C1)S(=O)(=O)N1CC21c1ccccc1 (stereo not given)
inactive: [1] 20.9% | [2] -31.4% | [3] -11% | [4] -8.3% | [5] -20.6% | [6] -3.9%

CC[CH2][Sn]([CH2]CC)[CH2]CC.CC[CH2][Sn]([CH2]CC)[CH2]CC
active: [1] 99.2% | [2] 99.5% | [3] 99.5% | [4] 99.5% | [5] 98.6% | [6] 99.4%

CCC1(CCNC(=O)CNC(C)=O)C(=O)NC(=O)NC1=O
inactive: [1] 3.3% | [2] -6.45% | [3] 10.2% | [4] -45.1% | [5] 10.9% | [6] 10.2%

CC(C)C(Br)C(N)=O (stereo not given)
inactive: [1] -36.1% | [2] -31.1% | [3] 9.75% | [4] -24.6% | [5] -2.85% | [6] -14.8%

[CH3][Sn]([CH3])([CH3])[O]C(=O)C(O)c1ccccc1 (stereo not given)
inactive: [1] 11.6% | [2] -7.7% | [3] 5.1% | [4] 9.4% | [5] -0.05% | [6] -2.3%

Nc1cc(C(=O)O)ccc1O.[Cl][Sn][Cl]
inactive: [1] 2.2% | [2] -4.15% | [3] -6.4% | [4] -45.8% | [5] -1.65% | [6] -19.4%

Cc1c([N+](=O)[O-])cc2c(c1[N+](=O)[O-])C(C)(C)CC2(C)C
inactive: [1] -18.9% | [2] -22.5% | [3] -9.2% | [4] 10.4% | [5] 14.8% | [6] -6.3%

Nc1c(S(=O)(=O)O)cc(Nc2ccc(S(=O)(=O)O)c(Nc3nc(Cl)nc(Cl)n3)c2)c2c1C(=O)c1ccccc1C2=O
inactive: [1] -14.3% | [2] -31.8% | [3] -27.4% | [4] -14.3% | [5] -32.7% | [6] -37.9%

NC(=O)OCCc1c2ccccc2nc2ccccc12
inactive: [1] 19.6% and 47.6% | [2] 3.75% and 51.5% | [3] 11.5% and 49.9% | [4] 2.6% and 42.4% | [5] 8.15% and 34.1% | [6] 16.1% and 64.5%

N#C[C@H](OC1OC(COC2OC(CO)C(O)C(O)C2O)C(O)C(O)C1O)c1ccccc1 (stereo not given in full)
inactive: [1] -34.5% | [2] -34.6% | [3] -20.6% | [4] -1.3% | [5] -29.1% | [6] -28.1%

COc1ccccc1NC1=NCC(C)S1 (stereo not given)
inactive: [1] -10.2% | [2] -15.2% | [3] -52% | [4] 24.4% | [5] -14.4% | [6] -2.1%

CC(O)C[N+](=O)[O-] (stereo not given)
inactive: [1] 5.35% | [2] 8.65% | [3] -4.6% | [4] -23% | [5] 8.5% | [6] 4.8%

CN1C2CCCC1CC(=O)C2
inactive: [1] -10.3% | [2] -3.55% | [3] -19.4% | [4] -22.4% | [5] -3.55% | [6] -10.8%

[Pt].c1ccc([PH+](CC[PH+](CC[PH+](c2ccccc2)c2ccccc2)c2ccccc2)CC[PH+](c2ccccc2)c2ccccc2)cc1 (stereo not given)
inactive: [1] 22.8% | [2] 14.3% | [3] 25.6% | [4] 8.6% | [5] 16.6% | [6] 8.75%

N#Cc1ccc(N)cc1
inactive: [1] -2.9% | [2] -7.9% | [3] -37.5% | [4] -10.8% | [5] -18.4% | [6] -16.8%

CN1CCN(C(=O)Cc2c[nH]c3ccccc23)CC1
inactive: [1] -1.25% | [2] 11.8% | [3] 2.9% | [4] -20.3% | [5] 9.35% | [6] 15.7%
